# ± gives the standard deviation of the averaged measurements.
# Biological target: MurC (UniProt C4ZRI6)
# Assay: relative enzymatic activity vs untreated control (fraction); higher = less inhibition
# Details: 100 µM; incubation time: 2 h at 37 C
# Description: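 In vitro enzymatic inhibition assays (ProFoldin kits) for 12 purified essential E. coli enzymes or complexes, each treated with 218 active antibacterial compounds at 100 µM for 2 h at 37°C. Read-outs were fluorescence or absorbance (phosphate detection, dye binding), converted to activity via standard curves and expressed relative to untreated DMSO controls.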
# MurC, sequence (C4ZRI6 whole entry, looked up): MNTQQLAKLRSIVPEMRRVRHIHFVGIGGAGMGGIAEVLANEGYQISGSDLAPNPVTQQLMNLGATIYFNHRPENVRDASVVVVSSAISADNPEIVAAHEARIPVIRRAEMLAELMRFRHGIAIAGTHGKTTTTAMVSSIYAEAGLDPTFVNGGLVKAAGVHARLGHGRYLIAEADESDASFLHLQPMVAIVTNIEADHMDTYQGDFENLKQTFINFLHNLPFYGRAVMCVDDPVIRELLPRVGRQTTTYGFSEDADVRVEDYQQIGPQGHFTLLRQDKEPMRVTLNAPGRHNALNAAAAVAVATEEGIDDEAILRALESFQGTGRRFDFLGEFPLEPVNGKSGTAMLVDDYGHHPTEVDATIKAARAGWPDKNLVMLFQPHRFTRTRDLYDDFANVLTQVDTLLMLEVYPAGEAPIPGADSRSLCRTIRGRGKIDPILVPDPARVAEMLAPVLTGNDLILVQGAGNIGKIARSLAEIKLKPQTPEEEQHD
row,Compound,relative enzymatic activity
1,CON=C(C(=O)N[C@@H]1C(=O)N2C(C(=O)OCOC(=O)C(C)(C)C)=C(C=Cc3scnc3C)CS[C@H]12)c1csc(N)n1,0.769 ± 0.15
2,O=c1[nH]c(=O)n(C2CC(O)C(CO)O2)cc1F (stereo not given),0.948 ± 0.082
3,COC12C(COC(N)=O)C3=C(C(=O)C(C)=C(N)C3=O)N1CC1NC12 (stereo not given),0.719 ± 0.092
4,O=c1[nH]c(=O)n([C@@H]2C[C@@H](O)[C@@H](CO)O2)cc1F,1.02 ± 0.035
5,Oc1c(Cl)cc(Cl)c(Cl)c1Cc1c(O)c(Cl)cc(Cl)c1Cl,3.59 ± 0.79
6,NCc1ccccc1CC(=O)NC1C(=O)N2C(C(=O)O)=C(CSc3nnnn3CC(=O)O)CSC12 (stereo not given),1.05 ± 0.17
7,CCC1OC(=O)C(C)C(OC2CC(C)(OC)C(O)C(C)O2)C(C)C(OC2OC(C)CC(N(C)C)C2O)C(C)(O)CC(C)CN(C)C(C)C(O)C1(C)O (stereo not given),0.998 ± 0.082
8,CCn1nc(C(=O)O)c(=O)c2cc3c(cc21)OCO3,1.01 ± 0.11
9,CC[C@H]1OC(=O)C[C@@H](O)[C@H](C)[C@@H](O[C@@H]2O[C@H](C)C[C@H](N(C)C)[C@H]2O)[C@@H](CC=O)C[C@@H](C)C(=O)/C=C/[C@]2(C)O[C@H]2[C@@H]1C,1.02 ± 0.099
10,CN(C)c1ccc(O)c2c1CC1CC3C(N(C)C)C(O)=C(C(N)=O)C(=O)C3(O)C(O)=C1C2=O.Cl (stereo not given),1.05 ± 0.025
11,O=C([O-])C1=C(CSc2nnnn2CS(=O)(=O)[O-])CSC2C(NC(=O)C(O)c3ccccc3)C(=O)N12.[Na+].[Na+] (stereo not given),1.25 ± 0.052
12,Cc1cc(C2CCCCC2)n(O)c(=O)c1.NCCO,1.18 ± 0.057
13,CCN1CCN(c2cc3c(cc2F)c(=O)c(C(=O)O)cn3C2CC2)CC1,0.8357 ± 0.0041
14,O=C1OC(=O)[C@H]2[C@@H]1[C@H]1CC[C@H]2O1,1.18 ± 0.093
15,COC1C=COC2(C)Oc3c(C)c(O)c4c(O)c(c(C=NN5CCN(C6CCCC6)CC5)c(O)c4c3C2=O)NC(=O)C(C)=CC=CC(C)C(O)C(C)C(O)C(C)C(OC(C)=O)C1C (stereo not given),0.182 ± 0.016
16,CC1(C)S[C@@H]2[C@H](NC(=O)[C@H](N)c3ccccc3)C(=O)N2[C@H]1C(=O)OCOC(=O)[C@@H]1N2C(=O)C[C@H]2S(=O)(=O)C1(C)C,1.08 ± 0.1
17,CO[C@@H]1[C@@H](OC(=O)c2ccc(C)[nH]2)[C@@H](O)[C@@H](Oc2ccc3c(c2C)OC(=O)[C@H](NC(=O)c2[nH]cc(CC(=O)Nc4cc5ccc(O[C@@H]6OC(C)(C)[C@H](OC)[C@@H](OC(=O)c7ccc(C)[nH]7)[C@H]6O)c(C)c5oc4=O)c2C)C3)CC1(C)C,2.26 ± 0.28
18,C[C@H]1COc2c(C3(N)CC3)c(F)cc3c(=O)c(C(=O)O)cn1c23,1.01 ± 0.03
19,Oc1ccc(Cl)c2cccnc12,1.16 ± 0.16
20,CN(C)c1cc(CNCC(C)(C)C)c(O)c2c1C[C@H]1C[C@H]3[C@H](N(C)C)C(=O)[C@H](C(N)=O)C(=O)[C@@]3(O)C(=O)[C@@H]1C2=O,1.13 ± 0.062

row,Compound,relative enzymatic activity
1,O=c1[nH]cc(F)c(=O)[nH]1,0.97 ± 0.074
2,N[C@@H]1[C@H]2CN(c3nc4c(cc3F)c(=O)c(C(=O)O)cn4-c3ccc(F)cc3F)C[C@@H]12,0.885 ± 0.015
3,CC(C)(O/N=C(\C(=O)N[C@@H]1C(=O)N2C(C(=O)O)=C(C[n+]3ccccc3)CS[C@H]12)c1csc(N)n1)C(=O)O,1.02 ± 0.022
4,CN(C)[C@@H]1C(=O)[C@@H](C(N)=O)C(=O)[C@@]2(O)C(=O)[C@@H]3C(=O)c4c(O)c(NC(=O)CN5CCCC5)cc(F)c4C[C@H]3C[C@@H]12,1.01 ± 0.063
5,Cc1nnc(SCC2=C(C(=O)[O-])N3C(=O)C(NC(=O)Cn4cnnn4)C3SC2)s1.[Na+] (stereo not given),1.05 ± 0.11
6,CON=C(C(=O)NC1C(=O)N2C(C(=O)O)=C(CSC(=O)c3ccco3)CSC12)c1csc(N)n1.Cl (stereo not given),0.89 ± 0.22
7,NCC1OC(OC2C(N)CC(N)C(OC3OC(CO)C(O)C(N)C3O)C2O)C(N)C(O)C1O.O=S(=O)(O)O (stereo not given),1.04 ± 0.018
8,CN[C@@H]1[C@H](O[C@H]2[C@H](O[C@@H]3[C@@H](O)[C@H](O)[C@@H](NC(=N)N)[C@H](O)[C@H]3NC(=N)N)O[C@@H](C)[C@]2(O)CO)O[C@@H](CO)[C@H](O)[C@H]1O.CN[C@@H]1[C@H](O[C@H]2[C@H](O[C@@H]3[C@@H](O)[C@H](O)[C@@H](NC(=N)N)[C@H](O)[C@H]3NC(=N)N)O[C@@H](C)[C@]2(O)CO)O[C@@H](CO)[C@H](O)[C@H]1O,0.963 ± 0.063
9,C=CC1=C(C(=O)O)N2C(=O)[C@@H](NC(=O)/C(=N\OCC(=O)O)c3csc(N)n3)[C@H]2SC1,1.12 ± 0.017
10,Cn1cc(-c2[nH]c3cc(NC(=O)[C@H](N)C4CCCCC4)cc4c3c2C=NNC4=O)cn1,0.943 ± 0.039
11,N[C@H]1CCN(c2nc3c(cc2F)c(=O)c(C(=O)O)cn3-c2ccc(F)cc2F)C1,0.934 ± 0.034
12,Cn1nnnc1SCC1=C(C(=O)[O-])N2C(=O)C(NC(=O)C(O)c3ccccc3)C2SC1.[Na+] (stereo not given),1.091 ± 0.0095
13,CC[C@H]1OC(=O)[C@H](C)[C@@H](O[C@H]2C[C@@](C)(OC)[C@@H](O)[C@H](C)O2)[C@H](C)[C@@H](O[C@@H]2O[C@H](C)C[C@H](N(C)C)[C@H]2O)[C@](C)(O)C[C@@H](C)CN(C)[C@H](C)[C@@H](O)[C@]1(C)O,1.06 ± 0.02
14,CO/N=C(\C(=O)N[C@@H]1C(=O)N2C(C(=O)O)=C(CSC(=O)c3ccco3)CS[C@H]12)c1csc(N)n1,0.977 ± 0.095
15,CN(C)c1ccc(O)c2c1C[C@@H]1C[C@@H]3[C@@H](N(C)C)C(=O)C(C(N)=O)=C(O)[C@]3(O)C(=O)[C@H]1C2=O,1.17 ± 0.024
16,CN(C)CCOC(c1ccccc1)c1ccccc1.Cn1c(=O)c2[nH]c(Cl)nc2n(C)c1=O,1.02 ± 0.026
17,CC[C@@H]1OC(=O)[C@H](C)[C@@H](O[C@H]2C[C@@](C)(OC)[C@@H](O)[C@H](C)O2)[C@H](C)[C@@H](O[C@@H]2O[C@H](C)C[C@H](N(C)C)[C@H]2O)[C@](C)(O)C[C@@H](C)/C(=N\OCOCCOC)[C@H](C)[C@@H](O)[C@]1(C)O,0.962 ± 0.064
18,CC1CCc2c(N3CCC(O)CC3)c(F)cc3c(=O)c(C(=O)O)cn1c23 (stereo not given),0.92 ± 0.079
19,COC1(NC(=O)Cc2cccs2)C(=O)N2C(C(=O)[O-])=C(COC(N)=O)CSC21.[Na+] (stereo not given),1.15 ± 0.057
20,COC(=O)N/N=C/c1c[n+]([O-])c2ccccc2[n+]1[O-],1 ± 0.079
